# Data reported in PubChem BioAssay AID588856 (National Center for Advancing Translational Sciences (NCATS), 2011).
# Values joined by “and” are separate entries in the source; they are usually repeats but may differ in a detail not shown here. Equal values may be shown once. The whole screen tested about 410,000 compounds, of which about 3,100 (0.76%) were called active. Calls follow the shape of the dose curve; as a rule, active = well fitted cell-killing curve with a large enough effect; inactive = no such curve, though single readings can be large or run the other way. The list comes from a sample in which actives are over-represented; it also holds similar structures and randomly drawn compounds. Where a call stands in place of a potency, no number is given. Some compounds were tested as several samples or in several runs, with calls that do not always agree.
# Experiment: qHTS for Inhibitors of TGF-b: Cytotox Counterscreen
# Details: HepG2 CAGA-GFP viability, ATP luminescence, 18 h; series mostly up to 46.1 µM
# Text: TGF-b is a main component in the TGF-b signaling pathway which plays diverse roles in cellular and development pathways. TGF-b is mediated by transcription factors called "Smads". Although the Smad-dependent pathway is the primary canonical TGF-b signaling mode, TGF-b1 can also activate alternative signaling pathways, including those involving MAPK (ERK, JNK and p38). This interaction may mediate or enhance Smad-dependent responses, or can exert Smad-independent effects. The complexity of this signaling cascade allows the TGF-b superfamily to perform unique, overlapping or redundant functions. We believe that targeting the TGF-beta pathway at the Smad-transcription factor level may eliminate the consequences of disrupting the entire pathway and offer specificity without affecting other signaling pathways. Smad3 is the primary transducer of TGF-b's signals and Smad3 regulates many functions attributed to TGF-b signaling. We hypothesize that Smad3 inhibitors will selectively eliminate Smad3-specific TGF-beta signals without undesired off-target effects. We aim to identify Smad3-small molecule antagonists using a quantitative high throughput screening (qHTS) approach.
# A high-throughput assay was developed to screen the NIH Molecular Libraries Small Molecule Repository (MLSMR). This is a cell based assay, where TGF-b is tagged with GFP. This is a counterscreen that evaluates the cytotoxicity of the compounds that were screened in the primary cell-based screen (AID 588855).
# MH087449NIH Chemical Genomics Center [NCGC]
# NIH Molecular Libraries Probe Centers Network [MLPCN]
# Assay Submitter (PI): Sushil Rane, National Institute of […]
# Suspensions of trypsinized HEPG2 CAGA-GFP cells were dispensed into white, tissue culture-treated, solid 1536-well plates at 5uL/well (1000 cells/well final concentration) in DMEM medium supplemented with 1% FBS. Plates were incubated at 37 degrees C for 2 hours, after which 23 nL of compounds or DMSO were delivered to each well using a pin tool. One uL of recombinant TGF-beta in DMEM (1% FBS) was then dispensed (500 pg/mL final concentration), and plates were incubated at 37 degrees C for 18 hours. Two uL of CellTiter Glo (Promega), a luminescence-based viability reagent, was dispensed, followed by a 10 minute room temperature incubation. The plates were then measured on a PerkinElmer ViewLux plate reader for luminescence (clear filter) using a 5 second exposure. The %Activity was determined from the corrected luminescence values. Wells containing media only (no cells) were used to normalize %Activity of identified toxic compounds; media-only wells corresponded to 100%Activity (complete cell-killing), while DMSO-dosed cell controls were used to normalize 0%Activity (no toxicity).
# Concentration-response curves were fitted to the signals arising from the resulting luminescence. The concentration-effect curves were then classified based on curve quality (r2), response magnitude and degree of measured activity, and compounds were subsequently categorized based on their curve class.
# Potency is read from the fitted curve at half-maximal effect.
row,SMILES,Potency
1,Fc1ccc(CSc2nc(NCc3ccccc3)c3ccccc3n2)cc1,inactive
2,COc1ccc(C(=O)/C=C/c2cccnc2)c(OC)c1,15.8 µM (active)
3,Cn1c(=O)c(=O)n(C)c2cc(NC(=O)c3ccccc3Br)ccc21,inactive
4,Cc1ccccc1NCC(=O)N/N=C\c1ccc([N+](=O)[O-])s1,11.2 µM (active)
5,O=S(=O)(N1CCOCC1)N1CCN(c2ccccc2F)CC1,inactive
6,COC(=O)c1ccc(-c2noc(CN(Cc3ccccn3)CC3CCCO3)n2)cc1 (stereo not given),inactive
7,Cc1nnc(N2CCC(C(=O)Nc3ccc(F)cc3)CC2)c2nn(-c3ccc(Cl)cc3)c(C)c12,11.2 µM (active)
8,COCCn1c(SCC(=O)Nc2nc(C)cs2)nnc1C(C)C,11.2 µM (active)
9,Cc1oc2ncn(CC(C)C)c(=O)c2c1C(=O)N1CCN(c2ccccc2F)CC1,inactive
10,S=c1[nH]c(=S)c2n[nH]nc2[nH]1,inactive
11,Cc1ccc(C(=O)Nc2ccc(C(=O)O)cc2)cc1S(=O)(=O)Nc1ccccc1,inactive
12,O=C(/C(=C/c1cccc(Cl)c1)c1nc2ccccc2[nH]1)c1ccccc1,2.82 µM (active)
13,COc1cc(CN(C(=O)c2ccccc2Br)c2ccccn2)cc(OC)c1OC,inactive
14,O=C1COc2ccc(-c3csc(-c4ccc(Cl)cc4)n3)cc2N1,inactive
15,O=C(CC(O)(C(F)(F)F)C(F)(F)F)Nc1ccc(Cl)c(Cl)c1,10 µM (active)
16,OC(Cc1ccc2ccccc2n1)c1ccc(Cl)c(Cl)c1 (stereo not given),inactive
17,CCOC(=O)C[C@H]1c2ccc(C(F)(F)F)cc2S(=O)(=O)N1c1ccccc1,inactive and 7.08 µM (active)
18,CCOC(=O)c1c(SCC(=O)Nc2cccc(C)c2C)nc(=O)[nH]c1C,inactive
19,CCN(CC(=O)Nc1c(F)cccc1F)C(=O)c1ccc(S(=O)(=O)N2CCCCC2)cc1,inactive
20,Cc1ccc(C)c(OCC(=O)Nc2sc3c(c2C#N)CCCC3)c1C,inactive

row,SMILES,Potency
1,CCCCC(=O)OC1=CN(Cc2ccccc2)S(=O)(=O)c2ccccc21,inactive
2,CCOC(=O)C1CCCN(C(=O)c2ccc3c(c2)sc2nc(-c4ccc(CC)cc4)cn23)C1 (stereo not given),inactive
3,CCn1c(C)c(C)c2cc(C(=O)N3CCN(c4cccc(C)c4C)CC3)ccc21,inactive and 17.8 µM (active)
4,Cc1ccc(-c2nc(S(=O)(=O)c3ccc(C)cc3)c(N3CCCCCC3)o2)cc1,inactive
5,CCN(CCCCOC(=O)c1ccc(OC)c(OC)c1)C(C)Cc1ccc(OC)cc1 (stereo not given),inactive
6,Cc1cccc(N2CCN(C(=O)c3cc4c(=O)oc5ccccc5c4s3)CC2C)c1 (stereo not given),inactive
7,O=C(O)C1=C/C(=C/C=[N+]2c3cc(O)c(O[C@H]4OC(CO)[C@@H](O)[C@@H](O)[C@@H]4O)cc3C[C@@H]2C(=O)[O-])C[C@H](C(=O)O)N1 (stereo not given in full),inactive
8,CCOC(=O)c1c(NC(=O)c2cc(-c3ccc(Cl)cc3)on2)sc2c1CCCC2,inactive
9,COC(=O)Nc1ncc(CN2C(=O)c3ccccc3C2=O)s1,inactive
10,CCC(=O)c1ccc(N2CCN(C(=O)c3cc([N+](=O)[O-])ccc3F)CC2)c(F)c1,inactive
11,NC(=O)COc1ccc(/C=N/NC(=O)C2CCCN2S(=O)(=O)c2ccc(Cl)cc2)cc1 (stereo not given),inactive
12,CN1c2ccc(Cl)cc2-c2nc(SCC(=O)Nc3cc(F)ccc3F)ncc2S1(=O)=O,inactive
13,NC(c1csc(NC(=O)Nc2cccc(C(F)(F)F)c2)n1)C1CCCCC1 (stereo not given),8.91 µM (active)
14,COc1ccc(-c2nc3cnccn3c2NC2CCCCC2)cc1-c1cccc(Cl)c1,12.6 µM (active)
15,CCc1ccc(C(CNc2nc(C(F)(F)F)nc3ccccc23)N(C)C)cc1 (stereo not given),20 µM (active)
16,Cc1cccc(-n2ncc(C(=O)N3CCN(c4ccc(Cl)cc4)CC3)c2C2CCN(C(=O)OC(C)(C)C)CC2)c1,inactive
17,COc1ccc(CCNC(=O)c2cc(=O)c3c(C)cc(C)cc3o2)cc1OC,inactive
18,CCCNC(=O)C(CC)n1nc(CC)n2c(cc3oc(C)cc32)c1=O (stereo not given),inactive
19,Cc1ccc(-c2cc(C(F)(F)F)c(C#N)c(SCC(=O)Nc3ccccc3)n2)cc1,inactive
20,O=C(COc1cccc(F)c1)Oc1ccc(C(=O)c2ccccc2)cc1,inactive

row,SMILES,Potency
1,O=C1C[C@H]2C=CCc3cccc(c32)CN1Cc1ccccc1,inactive
2,O=C(N[C@@H]1C/C=C\C[C@@H](CC(=O)N(CCO)Cc2ccccc2)C(=O)N[C@H](Cc2ccccc2)COC1=O)OCC1c2ccccc2-c2ccccc21,inactive
3,CC(C)(C)CN1C(=O)C(=O)NC[C@H]1Cc1cccc2ccccc12,inactive
4,COc1ccc(CN(C(=O)CSc2nnc(-c3ccc(OC)c(OC)c3)o2)c2ccc(F)cc2)cc1,inactive
5,CCOC(=O)c1c(C)[nH]c(C)c1S(=O)(=O)N(C)CC(=O)N1CCN(c2ccccc2)CC1,inactive
6,COc1cc(OC)c(NC(=O)c2cnc(N3CCCC3)nc2C)cc1Cl,inactive
7,O=C(Cn1c(=O)nc(-c2ccccc2)c2cc(Cl)ccc21)NCc1ccc(Cl)cc1,inactive
8,CCOc1ccccc1NC(=O)c1ccc2c(c1)CCN2S(=O)(=O)c1ccc(C)cc1,inactive
9,CC(=O)c1ccc(NC(=O)COc2ccccc2-c2nc(-c3ccccc3)no2)cc1,inactive
10,CC(C)NC(=O)C1CCC(Cn2c(=O)c3sccc3n(Cc3ccc(F)cc3)c2=O)CC1 (stereo not given),inactive
11,Cc1[nH]n(-c2ccccc2)c(=O)c1CCOC(=O)c1ccc(C(F)(F)F)cc1,inactive
12,Cc1ccc(CN2CCC(CNC(=O)c3cnn(-c4ccc(C)cc4)c3C3CCN(C(=O)OC(C)(C)C)CC3)CC2)cc1,inactive
13,O=c1cc2nc(-c3ccccc3)nc(SCCOc3ccc(Cl)cc3)n2[nH]1,inactive
14,CN(C)c1cccc2ccccc12,inactive
15,O=C(CN1CCOc2ccccc21)N1CCC(Cc2ccccc2)CC1,inactive
16,COc1ccc(CN2CCCC(CNC(=O)c3ccc(F)cc3)C2)cc1OC (stereo not given),inactive
17,CCCS(=O)(=O)Nc1cccc(-c2cn3ccsc3n2)c1,inactive
18,Oc1ccc(Cl)cc1C1C=C(c2ccc3c(c2)OCO3)NC(c2ccc(F)c(Br)c2)N1 (stereo not given),inactive
19,O=[N+]([O-])c1c(NCCO)cc(Sc2nc3ccccc3s2)c2nonc12,15.8 µM (active)
20,Cc1ccc2ccc3c(c2n1)NS(=O)(=O)c1ccccc1-3,inactive
